From PubChem BioAssay AID1347426 (Functional Genomics Laboratory (NCATS/FGL), 2020)
Hit rate of the full screen: of about 31,000 sequences, about 1,400 (4.5%) were called active. This excerpt belongs to a sample that is enriched for actives. Values without a mark were called inactive.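 How the source made its calls: active means median seed-adjusted z-score above 1 or below -1; inactive means the rest.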

Experiment: Novel Modifiers of Survival Motor Neuron (SMN) Protein: Gene Identification via Genome-wide siRNA Screen;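 further: luminescence tracks full-length SMN protein made from the SMN2 reporter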
Details: HEK293T SMN2-luciferase reporter, siRNA knockdown, 72 h; actives lie on both sides
Summary of the method: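 Genome-wide siRNA screen (10418 genes, 3 siRNAs each, 1 pmol per well) by reverse transfection in HEK293T cells stably carrying an SMN2-luciferase reporter; luminescence after 72 hours, normalized to negative-control siRNA, log10-transformed, MAD-scored.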
GCCUCAGAGUUCACGGACATT against ROBO4 showed a median seed-adjusted z-score of -0.431. CGAUAAUCUGGGCUACAGATT against ADD1 gave a median seed-adjusted z-score of -0.0129. GCAAGAUAGCUCAACCCAATT against ADAMTS12 showed a median seed-adjusted z-score of -0.0721. Sequence CAUUAUCUCGUUUCCGGAATT against IFNGR2 has a median seed-adjusted z-score of 0.148. With GGAUCUGACAGUUCCAGAATT against CLDN20 the median seed-adjusted z-score was -0.00173. With GCAUGUAAUGAGUAUCACATT against MRS2 the median seed-adjusted z-score was 1.38 (active). CCAUAUUCCUCAUGCAUGUTT against FCRL5 gave a median seed-adjusted z-score of -0.138. Work on CAUUCACGAUCUUCCCGUATT against MYO16 yielded a median seed-adjusted z-score of -0.072. Sequence AAGCACAACUUGACCGUGATT against USP20 has a median seed-adjusted z-score of -0.369. CAAUGUUUGUCUGGUCAUATT against ZDHHC2 showed a median seed-adjusted z-score of 0.133. With GGUUGCGGCUCAGAACAAATT against OAS3 the median seed-adjusted z-score was 0.147. For CCUCGACCUGGUCACUUUATT against TRMU, the median seed-adjusted z-score was 0.0312. With CCCUGUCUGUGAAGCAUGATT against TXNDC2 the median seed-adjusted z-score was -1.29 (active). ACUGACAUUUUUCAACUCATT against ALDH1L1 gave a median seed-adjusted z-score of 0.0289. GCACGAUAUAUAUAGCUAUTT against RIPK2 showed a median seed-adjusted z-score of 0.176. With GGAUUCAUCCGGUCCAGAUTT against PEX5L the median seed-adjusted z-score was 0.0982. Sequence GGAGGUGUUUUGUUCGGAUTT against SV2C has a median seed-adjusted z-score of 0.183. With CCUACGUUUUUAUUAUCUUTT against SLC2A14 the median seed-adjusted z-score was -1.09 (active). Work on CAGUGCUGUUAGAAUAAAATT against ZNHIT1 yielded a median seed-adjusted z-score of -0.497. In the case of CAUGAACCCAGUGAAGAUATT against IRF6, the median seed-adjusted z-score is reported as -1.79 (active). Sequence GGAGUUCGUUCAGAGACCATT against MOCS2 has a median seed-adjusted z-score of 0.0327. For GAGACUGCACAACACGAUATT against TMEM11, the median seed-adjusted z-score was -0.00121. CCUCAAAUGCAGUAUUUUUTT against HMOX1 showed a median seed-adjusted z-score of 0.45. CCCUUAGACUCUAAGCCCATT against HSD17B14 gave a median seed-adjusted z-score of 0.386. In the case of CGCACACGUAGAGACCUUATT against PNN, the median seed-adjusted z-score is reported as 1.29 (active). In the case of GCCUUACCUGGAGAACUGATT against VPS26A, the median seed-adjusted z-score is reported as -1.55 (active). GGUAUCACCUAUACAGAAATT against FKBP11 showed a median seed-adjusted z-score of -0.085. With GCGAGAAUCUGUUAGUAAATT against PANK3 the median seed-adjusted z-score was -0.185. For GACUCUGAGUAUAAAGUGATT against BARHL1, the median seed-adjusted z-score was 0.397. In the case of CCAGUGCUCCCGAAACUGATT against KRTAP5-5, the median seed-adjusted z-score is reported as -1.07 (active). With GGAGCGAGCUGGUGCAUAATT against SH3BP5 the median seed-adjusted z-score was -0.707. Work on CUAUAGUGGUUCAUCACAATT against GCNT1 yielded a median seed-adjusted z-score of 0.463. Work on GUAUCUAAGAGAUAUGGAATT against ORC5L yielded a median seed-adjusted z-score of -0.126. For GAUUCAGUGUGGGAGAGUUTT against MCAT, the median seed-adjusted z-score was 0. Work on CCCUGUUAUGUCAAGCUUATT against SYNPR yielded a median seed-adjusted z-score of 0.257. GGAUGAACCCAAUCCCAAUTT against UBE2A showed a median seed-adjusted z-score of 0.306. Sequence GGAAGAUUACAACCGAACATT against ARHGEF12 has a median seed-adjusted z-score of 0.136. CACCUUAACUUCAUCAACATT against SCN4A gave a median seed-adjusted z-score of -0.681. With GGUUGGAUGCUAUAUACCATT against ROS1 the median seed-adjusted z-score was -0.0561. For CCAUCGAUGUCUCUGCUAUTT against ABCA1, the median seed-adjusted z-score was -1.27 (active). For UGAUGAAUGUUAUCGAGAATT against RFC2, the median seed-adjusted z-score was 0.00126. Sequence GGUGUGCGGUUCAUCUUCATT against ILVBL has a median seed-adjusted z-score of 0.343. For GGGUAAUUGGAACAUGUUUTT against RCN3, the median seed-adjusted z-score was -2.44 (active). CACUGGAUUUGAGAGGUUATT against ABHD7 showed a median seed-adjusted z-score of -0.301. For GGAACAAGUAUUUAGGAAATT against CAPSL, the median seed-adjusted z-score was -0.168. GGAAAUUAUGUAGAACCGATT against ALDH7A1 gave a median seed-adjusted z-score of -0.406. Sequence GCACUAUCCAGUUUGUGGATT against TUBA3E has a median seed-adjusted z-score of -0.35. For CAAAGUAUCUGGAGAACCATT against KIF2C, the median seed-adjusted z-score was 0.0122. For GCAUCAGGGUCAUGGUUCATT against SCNN1D, the median seed-adjusted z-score was -1.8 (active). For GAUAGAAGCAUGGAAUUGATT against MRS2, the median seed-adjusted z-score was 1.38 (active). For GAAAGACUUGUUUAUAUUATT against ADRB1, the median seed-adjusted z-score was 1.06 (active). Sequence GUAUGUCGGGUAUACCGUUTT against RAD54L2 has a median seed-adjusted z-score of -0.0646. In the case of GGCACUUAAGGUUCGCUAUTT against PPP4C, the median seed-adjusted z-score is reported as 1.15 (active). With GACUGAUCCCUCUACUUCATT against SNTG1 the median seed-adjusted z-score was 0.167. GGAACACCUUUAGUCAUGATT against ZNF790 showed a median seed-adjusted z-score of 0.245. AACCUAUAAUGAGGAUGUATT against ZNRF2 gave a median seed-adjusted z-score of 0. With UGAAAUGGAUGAAAACCUATT against SNAP25 the median seed-adjusted z-score was 0. In the case of GGAUAUGCAUGCAAUCAAATT against ADAM23, the median seed-adjusted z-score is reported as -0.0279. Sequence GCAGGUUCCUUAUCUGUCATT against BIRC5 has a median seed-adjusted z-score of 0.0236. GGUAUGGAUUUAACAGUCATT against DHODH gave a median seed-adjusted z-score of -0.422. With GCCUCUCACAUCUAUGGUATT against ITIH4 the median seed-adjusted z-score was 0.64. CCCUCUCACCAUUACUUCATT against CRYAB showed a median seed-adjusted z-score of 0.354. Work on CGACUGAACAAACCCUAUATT against ERCC3 yielded a median seed-adjusted z-score of 0.155. GCAACGAUGUUGCCUGGAATT against GPX1 showed a median seed-adjusted z-score of -0.0529. CGUUCCUAAGCUACAAGAATT against TMPRSS9 showed a median seed-adjusted z-score of 0.106. With CACUCAGACGGGACGUUCATT against SCT the median seed-adjusted z-score was -0.454. In the case of GGAGAUUCAGAUCCUCAAATT against JAK3, the median seed-adjusted z-score is reported as -0.0926. For GGGCAAAGCGAAACGCAAATT against ZNF536, the median seed-adjusted z-score was -0.295. For GGUCCAAGCUGAUUACCCUTT against UNC13A, the median seed-adjusted z-score was -2.1 (active).
